Screening results from PubChem.
CYP2C9 act: increases human cytochrome P450 2C9 activity; P11712; recombinant CYP2C9, luciferin-H conversion, luminescence; hits give high values; factor 1 = untreated enzyme, 0 = blocked; activation factor at 5 µM; 1.4% of 96,000 active;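 active means activation factor of 2 or more for CYP2C9 at a 5 µM dose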;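 further: 0 = sulfaphenazole-blocked wells and 1 = vehicle-only wells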
Target sequence (P11712 whole entry, looked up): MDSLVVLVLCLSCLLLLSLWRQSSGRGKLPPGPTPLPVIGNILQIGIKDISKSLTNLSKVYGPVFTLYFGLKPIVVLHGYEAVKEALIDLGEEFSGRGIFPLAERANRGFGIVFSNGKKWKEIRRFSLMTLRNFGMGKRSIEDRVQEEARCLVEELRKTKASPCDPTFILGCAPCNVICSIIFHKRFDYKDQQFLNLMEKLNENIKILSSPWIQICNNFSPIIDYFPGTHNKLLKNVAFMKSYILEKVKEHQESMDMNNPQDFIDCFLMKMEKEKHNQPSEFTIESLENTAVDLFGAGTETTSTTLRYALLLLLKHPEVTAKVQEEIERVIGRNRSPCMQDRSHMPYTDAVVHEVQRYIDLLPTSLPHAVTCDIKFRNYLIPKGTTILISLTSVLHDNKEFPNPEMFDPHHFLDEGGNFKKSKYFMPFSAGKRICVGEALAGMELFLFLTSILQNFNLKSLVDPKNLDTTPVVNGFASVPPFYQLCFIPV
CYP2C19 inh: blocks human cytochrome P450 2C19; CYP2C19 Supersomes, luciferin-H EGE luminescence, 30 min; AID 778; inhibition, % at 5 µM; 21% of 96,000 active; P33261;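 active means CYP2C19 inhibition above a set limit at 5 µM in the primary screen, cut at about 50% in these data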;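 further: plate controls were negative control wells for no effect and 2.5 mM tranylcypromine positive control for full effect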
CYP2C9 inhib: human CYP2C9 inhibition; P11712; CYP2C9 Supersomes, luciferin-H conversion, luminescence; inhibition, % at 5 µM; 20% of 96,000 active;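 active means blocking of liver enzyme CYP2C9 beyond about 50% at 5 µM, limit read from the data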
PostGolgi ctrl: yeast control strain growth, post-Golgi counter-screen | 5% of 98,000 active | inhibition, % at 10 µM | efflux-deficient yeast background strain, growth absorbance A615, 16 h | AID 738
CYP2C19 activ: cytochrome P450 2C19 (human) activation; P33261; recombinant CYP2C19, luciferin-H EGE luminescence; hits give high values; 0 = fully inhibited enzyme, 1 = untreated enzyme; activation factor at 5 µM; 96,000 tested, under 10 active; AID 1025;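 active means activation factor of at least 2 at 5 µM in the primary screen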;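 further: 0 = wells with 2.5 mM tranylcypromine and 1 = vehicle-only wells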
PostGolgi yeast: growth inhibition of a yeast mutant, post-Golgi transport screen; post-Golgi transport phenotypic cell assay; inhibition, % at 10 µM; 0.9% of 98,000 active; AID 739;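 further: yeast cells grown in 1536-well plates; yeast grown about 18 h at 30C before absorbance read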
* marks the source's active call; other numbers are inactive results; . = not tested or not shown. In the library only some 32% were active in any assay of this set; here they are far more common. Unless noted, no stated cut-off is given here; in the data, active means inhibition above about 30%; inactive means the rest.

SMILES	CYP2C9 act	CYP2C19 inh	CYP2C9 inhib	PostGolgi ctrl	CYP2C19 activ	PostGolgi yeast
Cc1ccc(OCC(=O)NCC(=O)n2nc(C)cc2C)cc1	2.3*	48	-128	23	0.5	-3
Cc1ccc(CNc2ccc3c(c2)OCO3)c(C)c1	0.8	31	15	39*	0.7	-2
CCC1(CC)Cc2ccccc2C(Nc2c(C)n(C)n(-c3ccccc3)c2=O)=N1	0.9	9	14	4	0.9	-1
COc1cc(C2CC(=O)Nc3ccccc3S2)cc(OC)c1OC (configuration not stated)	0.7	64*	35	4	0.4	-3
O=C(Cn1c(=O)[nH]c2ccsc2c1=O)N1CCN(c2ccc(F)cc2)CC1	.	.	.	6	.	-1
COCCNC(=O)c1ccccc1NC(=O)COc1ccccc1	0.5	-1	46	0	1	-2
Cc1nc(-c2ccccc2O)n(S(=O)(=O)N(C)C)n1	1	21	-2	5	0.8	-3
O=C(c1ccc2nc(N3CCOCC3)sc2c1)N1CCCC1	0.8	1	16	4	1	4
COc1cc(OC)cc(-c2cc3nc(C)cc(N4CCN(C(=O)c5ccco5)CC4)n3n2)c1	0.7	55*	29	30*	0.5	-11
COC(=O)c1ccc(CSc2ccc3nnc(-c4cccc(F)c4)n3n2)o1	0.2	37	83*	41*	0.6	-5
COCCn1c(SCc2ccc(C(=O)OC)o2)nc2ccccc2c1=O	0.1	98*	92*	20	0	-3
CS(=O)(=O)N(Cc1ccccc1)c1ccc(C(=O)NCc2ccccc2)cc1	0.5	62*	53*	14	0.4	-1
CC(=O)N(c1ccc2oc(=O)sc2c1)S(=O)(=O)c1ccccc1	0.9	65*	14	8	0.4	-2
Cc1ccccc1CNCc1cccnc1	0.8	-1	16	2	1	0
O=C(Nc1ccc(C(=O)N2CCCC2)cc1)c1ccc2c(c1)OCO2	0.6	42	40	-1	0.6	-1
COc1ccc(N/C=C(\C#N)c2nc3ccccc3n2C)c(OC)c1	1.3	37	-29	49*	0.6	24
Cc1cc(C)n(-c2cc(C)c(C)cc2Br)n1	1.1	26	-9	-5	0.7	-6
Cn1c(C(C#N)C(=O)c2sc3ccccc3c2Cl)nc2ccccc21 (configuration not stated)	0.3	22	71*	79*	0.8	4
OC12CCCCC1C(c1ccc3c(c1)OCO3)N(Cc1ccc(F)cc1)CC2 (configuration not stated)	0.5	72*	45	2	0.3	-2
COc1cccc(C(=O)OCC(=O)Nc2ccccc2N2CCOCC2)c1	0.5	39	51*	38*	0.6	4
C=CCC(Nc1ccco1)c1ccccc1 (configuration not stated)	1.1	-10	-10	9	1.1	-4
COc1ccccc1N(CCC#N)C(=O)CSc1nc(-c2ccccc2)cn1N	0.8	75*	21	7	0.3	-1
Cc1cccc(Cc2cnc(NC(=O)CN3C(=O)/C(=C/c4ccccc4)SC3=S)s2)c1	0.6	7	42	-10	0.9	-7
COc1cc(C2C(C(=O)OC(C)C)=C(C)Nc3[nH]c(=O)[nH]c(=O)c32)ccc1O (configuration not stated)	0.5	82*	50	1	0.2	-6
O=C(CN(C1CCCCC1)S(=O)(=O)c1ccccc1)NCc1cccnc1	.	.	.	6	.	2
SMILES	CYP2C9 act	CYP2C19 inh	CYP2C9 inhib	PostGolgi ctrl	CYP2C19 activ	PostGolgi yeast
O=C(c1ccco1)N1CCN(S(=O)(=O)Cc2ccc(Cl)cc2)CC1	0.7	78*	31	12	0.2	1
CCOC(=O)c1cccc(NC(=O)Cn2cnc3c2c(=O)n(C)c(=O)n3C)c1	0.3	35	72*	-2	0.6	11
COc1cc(C)c(CNC2CCCCC2)cc1C	1	12	-3	1	0.9	-1
O=C(CNC(=O)c1ccccc1C(=O)O)c1ccccc1	0.8	12	22	.	0.9	.
CCc1nc2ccccc2n(CCOCCn2c(=O)c(CC)nc3ccccc32)c1=O	0.7	8	31	.	0.9	.
CC1Cc2ccccc2N1C(=O)Cn1nc(C(=O)O)c2ccccc2c1=O (configuration not stated)	1	-4	1	14	1	2
CCOc1ccc(N(CC(=O)NCc2ccco2)S(C)(=O)=O)cc1	0.8	4	20	20	1	12
Cn1c(SCc2ccc(Br)cc2)nnc1-c1ccncc1	0.3	94*	75*	4	0.1	3
CC(C)C(NC(=O)OCc1ccccc1)C(=O)OCC(=O)N1CCCCC1 (configuration not stated)	0.7	46	26	12	0.5	-7
CCOc1ccc(CCNC(=O)C2CCCN(c3nnc(-n4cccc4)s3)C2)cc1OCC (configuration not stated)	0.4	49	60*	7	0.5	-14
COc1cccc(OCc2nc3ccccc3c(=O)n2N)c1	0.9	30	12	31*	0.7	-22
CCN(CC)S(=O)(=O)c1cc(C(=O)Nc2nncs2)c(Cl)cc1Cl	0.8	0	17	11	1	-3
CCOC(=O)c1cnc2ccc(OC)cc2c1Nc1ccc2c(c1)OCCO2	0	46	96*	15	0.5	9
CCNc1nc(NC(C)C)nc(Oc2ccc(OCCOc3ccccc3)nn2)n1	0.6	44	42	16	0.6	-11
O=C(Cc1ccc(Cl)cc1)Nc1ccc(N2CCN(C(=O)c3ccco3)CC2)c(Cl)c1	0	92*	97*	60*	0.1	-6
O=C1CC(Nc2ccc(N3CCOCC3)cc2)C(=O)N1CCc1ccccc1 (configuration not stated)	0.8	25	23	14	0.8	-6
Cn1c(SCC(N)=O)nnc1C1CCN(C(=O)NCc2ccccc2)CC1	1.2	-15	-17	8	1.1	18
CCn1c(SCC(=O)Nc2ccc(OC)c(OC)c2)nnc1-c1cccs1	0.9	5	7	12	0.9	4
O=S(=O)(c1cccc2cccnc12)N1CCN(Cc2ccc3c(c2)OCO3)CC1	2.5*	46	-150	8	0.5	-5
CCOC(=O)c1sc(NC(=O)CSc2ncn[nH]2)c(C#N)c1C	0.2	79*	82*	18	0.2	-1
CCOC(=O)CSc1nnc([C@H](C)NC(=O)OC(C)(C)C)o1	1.1	12	-9	6	0.9	8
